Test results as given in PubChem BioAssay (Tox21).
Results filed as inconclusive are left out. Entries that show only a call come without a potency. The source made the active and inactive calls. Calls follow the shape of the dose curve; as a rule, active = well fitted curve in the direction sought with a large enough effect in the repeat runs; inconclusive = weak or mixed curves; inactive = no such curve, though single readings can be large; an effect the other way counts as inactive or inconclusive.

Test: qHTS assay to identify small molecule agonists of the RXR signaling pathway - cell viability counter screen (AID 1159529);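 also: HEK 293T cells carrying an RXR-alpha UAS beta-lactamase reporter; nearly all actives have a fitted effect of over 50% in size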
Conditions: RXR-alpha-bla HEK293T viability, CellTiter-Glo, 16 h; series mostly up to 76.8 µM
Summary of the method: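 Counter screen: CellTiter-Glo luminescence. Cells: RXR-alpha-UAS-bla HEK 293T. Medium: 2% charcoal-stripped FBS. Treatment: 16 h, 37 C. Reagent incubation: 30 min, RT.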
For `COc1ccc(/C=C/S(=O)(=O)NC(=O)c2ccc(C)cc2Cl)cc1`, the Potency was “inactive”. For `O=C(Cl)c1cc(Cl)cc(Cl)c1`, the Potency was “inactive”. With `O=C(NC1CCN(CCc2c[nH]c3ccccc23)CC1)c1ccccc1` the Potency was “inactive”. With `Cc1c(N=C=O)cccc1N=C=O` the Potency was “inactive”. For `CC(C)Cc1nccs1`, the Potency was “inactive”. For `CC/C=C\CCO`, the Potency was “inactive”. In the case of `S=c1[nH][nH]c(=S)s1`, the Potency is reported as “inactive”. With `CC(C)CCCCCOC(=O)CS` the Potency was “inactive”. In the case of `CC(=O)CC/C=C(\C)CC/C=C(\C)CC/C=C(\C)CCC=C(C)C`, the Potency is reported as “inactive”. With `CC/C=C/CCO` the Potency was “inactive”. In the case of `CCOCCn1c(N2CCCN(C)CC2)nc2ccccc21`, the Potency is reported as “inactive”. In the case of `CC(C)C[C@H](NC(=O)[C@H](Cc1ccccc1)NC(=O)c1cnccn1)B(O)O`, the Potency is reported as “inactive”. In the case of `O=C(N[C@@H](Cc1ccccc1)[C@@H](O)C(=O)N1C[C@@H](O)[C@@H](O)C1)c1cc2cc(Cl)ccc2[nH]1`, the Potency is reported as “inactive”. With `C=CC(=O)OCCCCCCCCCC` the Potency was “inactive”. With `CCOc1cc(OCC)c(C(C)=O)cc1OCC` the Potency was “inactive”. In the case of `COc1ccc(/C=C/c2cc(OC)cc(=O)o2)cc1`, the Potency is reported as “inactive”. With `O=C(O)c1ccccc1[N+](=O)[O-]` the Potency was “inactive”. For `CCCCCCCCNC`, the Potency was “inactive”. With `C[Si](C)(C)O[Si](C)(C)O[Si](C)(C)C` the Potency was “inactive”. For `Nc1ccc(C(=O)Oc2ccccc2)c(O)c1`, the Potency was “inactive”. In the case of `CC(C)(Cc1c[nH]c2ccccc12)NCC(O)COc1ccccc1C#N` (stereo not given), the Potency is reported as “inactive”. With `O=P(c1ccccc1)(c1ccccc1)c1ccccc1` the Potency was “inactive”. With `COc1cc(C)c(Cc2cnc(N)nc2N)cc1OC` the Potency was “inactive”. In the case of `O=C(O)c1ccc(O)c(O)c1`, the Potency is reported as “inactive”. With `O=[N+]([O-])c1ccc(Cl)cc1Cl` the Potency was “inactive”. In the case of `Cc1c(Cl)cccc1[N+](=O)[O-]`, the Potency is reported as “inactive”. In the case of `CC(=O)c1ccc(Cl)c(Cl)c1Cl`, the Potency is reported as “inactive”. With `Nc1ccc(F)cc1F` the Potency was “inactive”. With `C/C(=C\C(C)CC(C)CC(C)C)C1CC(=O)OC1=O` (stereo not given) the Potency was “inactive”.

Test: qHTS assay to identify small molecule antagonists of the retinoid acid receptor (RAR) signaling pathway - cell viability counter screen (AID 1159551); also: nearly all actives have a fitted effect of over 35% in size
Conditions: C3RL4 cells viability, ATP luminescence (CellTiter-Glo), 6 h; series mostly up to 92.4 µM
Summary of the method: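 Cytotoxicity counter screen in C3RL4 cells: 6 h compound exposure with 1 uM retinol (final), viability from cellular ATP by luminescence.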
For `COc1ccc(/C=C/S(=O)(=O)NC(=O)c2ccc(C)cc2Cl)cc1`, the outcome was “inactive”. In the case of `O=C(Cl)c1cc(Cl)cc(Cl)c1`, the outcome is reported as “inactive”. In the case of `O=C(NC1CCN(CCc2c[nH]c3ccccc23)CC1)c1ccccc1`, the outcome is reported as “inactive”. For `Cc1ccccc1CCO`, the outcome was “inactive”. For `Cc1c(N=C=O)cccc1N=C=O`, the outcome was “inactive”. With `CC(C)Cc1nccs1` the outcome was “inactive”. In the case of `O=C1CCCN1CCO`, the outcome is reported as “inactive”. In the case of `CC/C=C\CCO`, the outcome is reported as “inactive”. In the case of `S=c1[nH][nH]c(=S)s1`, the outcome is reported as “inactive”. With `CC(C)CCCCCOC(=O)CS` the outcome was “inactive”. With `CC(=O)CC/C=C(\C)CC/C=C(\C)CC/C=C(\C)CCC=C(C)C` the outcome was “inactive”. In the case of `CC/C=C/CCO`, the outcome is reported as “inactive”. In the case of `CCCCCCC/C=C/C=O`, the outcome is reported as “inactive”. For `CCOCCn1c(N2CCCN(C)CC2)nc2ccccc21`, the outcome was “inactive”. For `CC(C)C[C@H](NC(=O)[C@H](Cc1ccccc1)NC(=O)c1cnccn1)B(O)O`, the outcome was “inactive”. For `O=C(N[C@@H](Cc1ccccc1)[C@@H](O)C(=O)N1C[C@@H](O)[C@@H](O)C1)c1cc2cc(Cl)ccc2[nH]1`, the outcome was “inactive”. With `C=CC(=O)OCCCCCCCCCC` the outcome was “inactive”. In the case of `CCOc1cc(OCC)c(C(C)=O)cc1OCC`, the outcome is reported as “inactive”. In the case of `COc1ccc(/C=C/c2cc(OC)cc(=O)o2)cc1`, the outcome is reported as “inactive”. With `O=C(O)c1ccccc1[N+](=O)[O-]` the outcome was “inactive”. For `CCCCCCCCNC`, the outcome was “inactive”. In the case of `C[Si](C)(C)O[Si](C)(C)O[Si](C)(C)C`, the outcome is reported as “inactive”. For `CC(C)CCCCCCCOC(=O)c1ccc(C(=O)OCCCCCCCC(C)C)c(C(=O)OCCCCCCCC(C)C)c1`, the outcome was “inactive”. In the case of `Nc1ccc(-c2ccc(F)cc2)cc1`, the outcome is reported as “inactive”. For `Nc1ccc(C(=O)Oc2ccccc2)c(O)c1`, the outcome was “inactive”. In the case of `O=C(O)c1cc(C(=O)O)cc([N+](=O)[O-])c1`, the outcome is reported as “inactive”. In the case of `CC(C)C/C=C(\C=O)c1ccccc1`, the outcome is reported as “inactive”. For `CC(C)(Cc1c[nH]c2ccccc12)NCC(O)COc1ccccc1C#N` (stereo not given), the outcome was “inactive”. For `O=P(c1ccccc1)(c1ccccc1)c1ccccc1`, the outcome was “inactive”. With `COc1cc(C)c(Cc2cnc(N)nc2N)cc1OC` the outcome was “inactive”. For `C=C[Si]1(C)O[Si](C)(C=C)O[Si](C)(C=C)O[Si](C)(C=C)O1` (stereo not given), the outcome was “inactive”. For `O=C(O)c1ccc(O)c(O)c1`, the outcome was “inactive”. With `O=[N+]([O-])c1ccc(Cl)cc1Cl` the outcome was “inactive”. For `O=C(O)c1ccccc1-n1cc(C(=O)O)c(=O)c2cc(Nc3c(F)cc(F)cc3Cl)c(Cl)cc21`, the outcome was “inactive”. In the case of `Cc1c(Cl)cccc1[N+](=O)[O-]`, the outcome is reported as “inactive”. With `CC(=O)c1ccc(Cl)c(Cl)c1Cl` the outcome was “inactive”. In the case of `Nc1ccc(F)cc1F`, the outcome is reported as “inactive”. With `C/C(=C\C(C)CC(C)CC(C)C)C1CC(=O)OC1=O` (stereo not given) the outcome was “inactive”. For `CCN(CC)CC(=O)OCC(=O)[C@@]1(O)CC[C@H]2[C@@H]3CCC4=CC(=O)CC[C@]4(C)[C@H]3[C@@H](O)C[C@@]21C`, the outcome was “inactive”.

Test: qHTS assay to identify small molecule antagonists of the retinoic acid receptor (RAR) signaling pathway (AID 1159552; also: nearly all actives have a fitted effect of over 50% in size)
Conditions: C3RL4 RARE luciferase reporter, retinol-stimulated, 6 h; series mostly up to 92.4 µM
Summary of the method: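 Antagonism of retinol-induced RARE reporter activity was measured in C3RL4 cells. Exposure to compounds and 1 uM final retinol lasted 6 hr at 37 C, with luminescence as endpoint.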
With `COc1ccc(/C=C/S(=O)(=O)NC(=O)c2ccc(C)cc2Cl)cc1` the outcome was “inactive”. With `O=C(NC1CCN(CCc2c[nH]c3ccccc23)CC1)c1ccccc1` the outcome was “inactive”. For `Cc1ccccc1CCO`, the outcome was “inactive”. In the case of `Cc1c(N=C=O)cccc1N=C=O`, the outcome is reported as “inactive”. In the case of `CC(C)Cc1nccs1`, the outcome is reported as “inactive”. For `CC(C)CCCCCOC(=O)CS`, the outcome was “inactive”. In the case of `CC(=O)CC/C=C(\C)CC/C=C(\C)CC/C=C(\C)CCC=C(C)C`, the outcome is reported as “inactive”. In the case of `CCOCCn1c(N2CCCN(C)CC2)nc2ccccc21`, the outcome is reported as “inactive”. For `CC(C)C[C@H](NC(=O)[C@H](Cc1ccccc1)NC(=O)c1cnccn1)B(O)O`, the outcome was “inactive”. In the case of `O=C(N[C@@H](Cc1ccccc1)[C@@H](O)C(=O)N1C[C@@H](O)[C@@H](O)C1)c1cc2cc(Cl)ccc2[nH]1`, the outcome is reported as “inactive”. With `C=CC(=O)OCCCCCCCCCC` the outcome was “inactive”. For `CCOc1cc(OCC)c(C(C)=O)cc1OCC`, the outcome was “inactive”. For `COc1ccc(/C=C/c2cc(OC)cc(=O)o2)cc1`, the outcome was “inactive”. With `O=C(O)c1ccccc1[N+](=O)[O-]` the outcome was “inactive”. For `Nc1ccc(-c2ccc(F)cc2)cc1`, the outcome was “inactive”. In the case of `Nc1ccc(C(=O)Oc2ccccc2)c(O)c1`, the outcome is reported as “inactive”. For `O=C(O)c1cc(C(=O)O)cc([N+](=O)[O-])c1`, the outcome was “inactive”. For `CC(C)C/C=C(\C=O)c1ccccc1`, the outcome was “inactive”. In the case of `CC(C)(Cc1c[nH]c2ccccc12)NCC(O)COc1ccccc1C#N` (stereo not given), the outcome is reported as “inactive”. With `COc1cc(C)c(Cc2cnc(N)nc2N)cc1OC` the outcome was “inactive”. In the case of `C=C[Si]1(C)O[Si](C)(C=C)O[Si](C)(C=C)O[Si](C)(C=C)O1` (stereo not given), the outcome is reported as “inactive”. For `O=C(O)c1ccc(O)c(O)c1`, the outcome was “inactive”. For `O=[N+]([O-])c1ccc(Cl)cc1Cl`, the outcome was “inactive”. With `O=C(O)c1ccccc1-n1cc(C(=O)O)c(=O)c2cc(Nc3c(F)cc(F)cc3Cl)c(Cl)cc21` the outcome was “inactive”. With `Cc1c(Cl)cccc1[N+](=O)[O-]` the outcome was “inactive”. With `CC(=O)c1ccc(Cl)c(Cl)c1Cl` the outcome was “inactive”. With `CCN(CC)CC(=O)OCC(=O)[C@@]1(O)CC[C@H]2[C@@H]3CCC4=CC(=O)CC[C@]4(C)[C@H]3[C@@H](O)C[C@@]21C` the outcome was “inactive”.
